HP1b chromo inh = blocks HP1-beta chromodomain binding to methylated histone tails; P83916; AlphaScreen HP1-beta / biotin-H3K9me3 peptide binding; Potency, µM (doses to about 114 µM), hits mostly inhibitors; 0.56% of 390,000 active; AID 540317; also: nearly all actives have a fitted effect of over 70% in size
Target sequence (P83916 whole entry, looked up): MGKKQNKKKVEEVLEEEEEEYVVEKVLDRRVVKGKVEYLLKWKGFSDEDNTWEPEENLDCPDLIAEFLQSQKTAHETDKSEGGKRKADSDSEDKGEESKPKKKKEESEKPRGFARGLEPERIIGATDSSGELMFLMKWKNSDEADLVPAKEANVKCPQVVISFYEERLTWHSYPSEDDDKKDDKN
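HP1-beta protein (50 nM final) preincubated 30 min at room temperature with biotinylated H3(1-18)K9me3 peptide (50 nM) in PBS pH 7.4, 0.01% Tween-20, then compound added for 30 min. AlphaScreen streptavidin donor/nickel chelate acceptor beads (10 ug/mL final), 30 min dark, luminescence read.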
BAZ2B block = blocks human BAZ2B; Potency, µM (series often up to 114 µM), most hits filed as inhibitors; AID 504333; Q9UIF8; 4.4% of 360,000 active; AlphaScreen BAZ2B-H3K14Ac peptide displacement; also: nearly all actives have a fitted effect of over 60% in size
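Multi-concentration screen (max 110 uM) measuring displacement of acetylated histone H3 peptide from BAZ2B by AlphaScreen, using 50 nM protein, 50 nM peptide and 10 ug/mL streptavidin donor plus Ni-chelate acceptor beads.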
L3MBTL1 block = blocks human L3MBTL1. AlphaScreen L3MBTL1–H3K9me1 peptide binding. AID 485360. Potency, µM (top dose mostly 57.1 µM), actives largely listed as inhibitors. 0.66% of 230,000 active. Q9Y468; also: nearly all actives have a fitted effect of over 60% in size
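Read-out is AlphaScreen signal from streptavidin donor and nickel chelate acceptor beads (10 ug/mL final each) bridging L3MBTL1 (50 nM) and biotinylated K9-monomethylated H3(1-15) peptide (75 nM), after 30 min compound exposure at room temperature.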
G9a block = inhibitors of human histone lysine methyltransferase G9a. Q96KQ7. G9a H3K9 monomethylation, AlphaScreen, 2 h. Potency, µM (top dose mostly 102 µM), usual class: inhibitors. 8.8% of 350,000 active; also: nearly all actives have a fitted effect of over 75% in size
Target sequence (Q96KQ7 913-1193 limits assumed): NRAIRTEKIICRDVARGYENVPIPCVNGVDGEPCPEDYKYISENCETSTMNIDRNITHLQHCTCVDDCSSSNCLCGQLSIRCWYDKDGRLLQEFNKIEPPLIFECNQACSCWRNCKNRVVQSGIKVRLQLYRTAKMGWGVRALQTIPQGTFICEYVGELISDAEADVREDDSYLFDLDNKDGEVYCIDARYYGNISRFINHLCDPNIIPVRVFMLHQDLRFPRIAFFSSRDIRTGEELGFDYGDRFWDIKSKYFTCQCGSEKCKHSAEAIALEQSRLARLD
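Enzyme 20 nM + cpd, 15 min RT; add b-H3K9 pep 500 nM / SAM 20 uM; 2 h RT; anti-H3K9me1 Ab 0.5 ug/mL + SA donor / anti-rabbit acceptor beads 20 ug/mL each, 10 min; AlphaScreen read.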
JMJD2A Tudor inh = blocks the human JMJD2A Tudor domain; O75164; AlphaScreen JMJD2A-Tudor / H3K4me3 peptide binding; Potency, µM (top dose mostly 114 µM), usual class: inhibitors; 4.4% of 390,000 active; AID 504339; also: nearly all actives have a fitted effect of over 50% in size
Numbers stand for hits; . = inactive; ? = inconclusive; / = no result shown; ! = a repeat was not active; [ ] = remark or other dose. Rows were chosen to be rich in hits. Some 11% of all compounds tested hit in one or more screens of this group. Calls follow the shape of the dose curve; as a rule, active = well fitted inhibition curve with a large enough effect; inconclusive = small, poorly fitted or top-dose-only effect; inactive = no such curve, though single readings can be large or run the other way.

SMILES	HP1b chromo inh	BAZ2B block	L3MBTL1 block	G9a block	JMJD2A Tudor inh
COc1ccc2[nH]cc(CCNC(=O)c3cnn(-c4ccccc4Cl)c3C3CCN(C(=O)OC(C)(C)C)CC3)c2c1	.	?	/	?	?
O=C(Nc1cccc(Cl)c1)c1ccc(NCCCN2CCOCC2)c([N+](=O)[O-])c1	?	44.7µM	.	.[0.501 µM]	?
COc1ccc(OC)c(NC(=O)Cn2c(=O)cc(C)c3c(C)nn(-c4cccc(Cl)c4C)c32)c1	.	.	/	.	.
COc1cccc(Cn2c(=O)c(CCc3ccccc3)nc3cnc(OC)nc32)c1	/	/	/	.[12.7 µM]	/
CCOc1ccc(C2C(C(=O)Nc3ccccc3)=C(C)N=c3s/c(=C/c4cccc(OCC(=O)O)c4)c(=O)n32)cc1 (stereo not given)	.	?	35µM	50µM	?
O=C(CSc1n[nH]c(-c2ccncc2)n1)Nc1ccc(F)cc1	.	.	/	.	.
CCOC(=O)N1CCC(NC(=O)c2ccc3c(c2)N(Cc2cc(C)ccc2C)C(=O)c2ccccc2S3(=O)=O)CC1	.	.	/	.	.
CCC1CC=CC2C1C(=O)N(Cc1ccccc1)C2c1cccc([N+](=O)[O-])c1 (stereo not given)	.	/	/	/	.
Cc1ccc(-n2nc3c(N4CCC(C(=O)NCc5ccc(C)o5)CC4)nnc(C)c3c2C)cc1	.	50µM	/	?	45µM
Cc1ccc(-n2nc3ccc(N)cc3n2)cc1C	.	50.1µM	.	10µM	.
Cc1ccc(NC(=O)C2CCN(S(=O)(=O)c3ccccc3)CC2)cc1	.	.	.	?	.
CCCc1nn2c(=O)cc(COC(=O)c3cccc(NC(=O)c4ccc(OCC)cc4)c3)nc2s1	.	.	/	.[12.7 µM]	.
CCOc1ccccc1C1NC(c2ccc3c(c2)OCO3)=CC(c2ccccc2O)N1 (stereo not given)	.	/	/	/	.
S=c1[nH]nc(-c2cccc(Cl)c2)n1CCN1CCCCC1	.	.	.	?	.
Cc1cccc(N/N=C/c2ccccc2O)c1	.	.	.	1.6µM	?
COC(=O)c1scc(-c2ccc(C)cc2)c1S(=O)(=O)Nc1ccc(N(C)C)cc1	?	8.9µM	/	?	?
Cc1c(C)n(Cc2ccc(F)cc2)c2ccc(C(=O)N3CCN(c4ccccn4)CC3)cc12	.	?	/	32µM	?
COc1ccc(-c2nnc(SCC(=O)Nc3cccc(C(F)(F)F)c3)s2)cc1	.	.	/	.	.
CC1CCCC(C)N1CC(C)(C)NS(=O)(=O)c1ccc(Cl)cc1 (stereo not given)	.	50µM	/	?	.
O=C(C(Cl)c1ccccc1)N1CCOCC1 (stereo not given)	.	.	/	22.4µM	.
CC1=C(C(=O)Nc2ccccc2)C(c2cccc(O)c2)n2nc(-c3ccccc3Cl)nc2N1 (stereo not given)	.	.	/	.	.
Cc1nc(N2CCCCC2)sc1C(=O)c1cccc([N+](=O)[O-])c1	?	40µM	.	?	?
Cc1occc1-c1nnc(SCC(=O)NCCc2ccccc2)n1C(C)c1ccccc1 (stereo not given)	.	?	.	56.2µM	.
CCOC(=O)C1CCN(Cc2ccc(F)c(F)c2)CC1	?	?	/	28µM	5.6µM
CCOc1ccc(/C=C/C(=O)Nc2ccc(N3CCOCC3)cc2)cc1	.	.	.	/	25.1µM
SMILES	HP1b chromo inh	BAZ2B block	L3MBTL1 block	G9a block	JMJD2A Tudor inh
Cc1[nH]c2ccccc2c1C(c1ccncc1)N1CCCCC1 (stereo not given)	.	?	.	35µM	.
Cc1cccc(OCC(=O)NCc2ccc3c(c2)CCN3C(=O)c2ccccc2)c1	.	.	/	.	.
C=CCn1c(COC)nnc1SCC(=O)c1ccc(F)cc1	.	.	.[11.4 µM]	3.5µM	40µM
CCc1ccc(-n2c(=O)c3ccc(C(=O)NCCc4ccccc4)cc3n(Cc3ccccc3C#N)c2=O)cc1	.	/	/	.	.
NC(=O)c1ccc2c(=O)n3c(-c4cc(Cl)c(N)c(Cl)c4)csc3nc2c1	.	?	/	?	71µM
Cc1cccc(NC(=O)c2c(NC(=O)c3ccccc3)sc3c2CCC3)c1	.	.	/	.	.
O=C(NCCc1ccc(Cl)cc1)c1cc(-c2ccc(Cl)cc2)n[nH]1	.	.	/	.	.
O=C(N/N=C/c1c[nH]c2ccccc12)c1cccc(Cl)c1	.	.	/	.	.
O=S(=O)(c1cccc2nonc12)N1CCN(c2ccccc2F)CC1	.	.	.	/	.
C=CCc1cc(C)ccc1OCC(O)CN1CCN(c2ccccc2)CC1 (stereo not given)	40µM	50µM	.	?	2.8µM
O=C(NCc1ccccn1)C(=O)Nc1ccccc1	.	.	.	.	.
O=C(CSc1nc2ccccc2[nH]1)NCc1ccco1	.	/	.	.	.
COc1ccc(-c2nnc(SCC(=O)Nc3cc(OC)ccc3OC)nc2-c2ccc(OC)cc2)cc1	.	7.94µM	/	.	?
Cc1oc2c(c(=O)c1C)C(=O)CC(c1ccccc1)C2 (stereo not given)	.	.	.	.	.
COc1cc(C2NC(=O)c3c(sc4c3CCN(C)C4)N2)ccc1OC(=O)c1ccccc1 (stereo not given)	.	.	/	10µM	.
O=C(CC1C(=O)N(c2ccc(F)cc2)C(=O)N1Cc1ccc2c(c1)OCO2)Nc1ccc(Cl)cc1 (stereo not given)	.	.	/	.	.
CS(=O)(=O)c1sc(C#N)c2c1C(=O)CC(c1ccccc1)C2 (stereo not given)	.	.	.	25µM	.
COc1cccc(N(CC(=O)N2CCC(C)CC2)S(=O)(=O)c2ccc(C)cc2)c1	.	.	/	.	.
O=P(O)(C(O)c1ccccc1)C(O)c1ccccc1 (stereo not given)	.	.	.	.[2.33 µM]	.
O=C(C1=C(O)C(=O)N(CCN2CCOCC2)C1c1ccc(F)cc1)c1cccs1 (stereo not given)	.	.	.	71µM	.
C=C(C)C1CC=C(C)/C(=N\NC(=O)CNc2cccc3ccccc23)C1 (stereo not given)	.	.	.	10µM	.
C=CCc1ccccc1OCC(O)CNC1CCCC1 (stereo not given)	.	.	/	.	.
N#Cc1cc2c([nH]c1=S)CCCC2	.	31.6µM	.	1.41µM	3.55µM
c1ccc(CCCN2CCOCC2)cc1	?	?	.	50µM	20µM
CC(=C/C(=O)O)/C=C/c1ccco1	.	.	?	40µM	.
SMILES	HP1b chromo inh	BAZ2B block	L3MBTL1 block	G9a block	JMJD2A Tudor inh
O=C(NCCN1CCN(c2ccccc2)CC1)Nc1ccc(Cl)cc1	.	.	/	.	.
Cn1c2ccccc2c2nnc(NN)nc21	.	?	.	/	.
O=[N+]([O-])c1cccc(CN2C(COCc3ccccc3)CCC=CS2(=O)=O)c1 (stereo not given)	.	/	/	/	.
CCSS(=O)(=O)c1cccc2cccnc12	?	22µM	.	0.45µM	1.1µM
C=CCn1c(C)cc(C(=O)COC(=O)c2cncc(Br)c2)c1C	.	?	.	3.16µM	?
CCOc1cccc2cc(C(=O)NCc3ccc(OC)cc3)c(=N)oc12	.	.	/	.	.
CCOC(=O)CCc1c(C)n[nH]c1C	.	.	/	.	.
